Source: the supplement of paper PMC11417369
± gives the standard deviation of the averaged measurements. Over roughly 25,000 sequences, “ln(normalized median fluorescence intensity)” has its median near 10; the highest 2% begin near 12. The sample holds the highest values, similar sequences and a random draw of the others, so the mix is not that of the screen.

These sequences were tested on PfAP2-G AP2 domain (GST-tagged) (assay: gcPBM binding intensity (ln(normalized median fluorescence intensity)); higher = stronger DNA binding).
In short: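 Each value is the highest Masliner-normalised natural-log median intensity across replicate spots of either orientation of a probe. The probes were primer-extended double-stranded 36-bp intergenic genomic sequences on an Agilent 4 × 180k array, alongside negative controls, exposed for 1 h to GST-tagged P. falciparum DNA-binding domains expressed in E. coli. Bound protein was picked up with Alexa488 anti-GST antibody and scanned at 488 nm.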
In the case of “ATATATATATATATATGTACATATACACATGTGTGC [XGTACX_site168]”, the “gcPBM binding intensity (ln)” value is reported as 11.2 ± 0.55.
With “AATAATAGAAAAAGGTGTACTTATAAACATATACAC [XGTACX_site6921]” the “gcPBM binding intensity (ln)” value was 11.5 ± 0.83.
For “TATATTAATATGAAAAGTACACATTCTATATATATA [XGTACX_site929]”, the “gcPBM binding intensity (ln)” value was 11.4 ± 0.91.
With TTGTGTACATATTAAGTGCATATATATATATATATA the “gcPBM binding intensity (ln)” value was 11.7 ± 1.2.
In the case of “ATATATATATATATATGTACATATATTTTTATTTAT [XGTACX_site3508]”, the “gcPBM binding intensity (ln)” value is reported as 11.2 ± 0.76.
For “TTTAAATTTTTATATTGTACTTTATTTATTTATTTA [XGTACX_site869]”, the “gcPBM binding intensity (ln)” value was 11.2 ± 0.85.
With “CATATTAATATTATGGGTACATATAAATTTACATTC [XGTACX_site687]” the “gcPBM binding intensity (ln)” value was 11.4 ± 0.83.
“ATATATTTAATTTATGGTACACATAATTTTTTTAGA [XGTACX_site848]” was tested, and the “gcPBM binding intensity (ln)” value was 11.2 ± 0.79.
With “AAATTTAAATAATGTGCGCATCTTAATATATATAAG [GTGCAC_site9890]” the “gcPBM binding intensity (ln)” value was 10.2 ± 0.13.
With “TTTATTTATTTTTGTTGTACACTTGTATATATTATT [XGTACX_site6486]” the “gcPBM binding intensity (ln)” value was 11.4 ± 0.8.
With “TTTATATGTATTAAGTGTACACATATAATGTGTTTG [XGTACX_site6629]” the “gcPBM binding intensity (ln)” value was 11.5 ± 0.86.
With “AAAATTAATGTTGGTTGTACAAAAATTAAATATGGT [XGTACX_site66]” the “gcPBM binding intensity (ln)” value was 11.3 ± 0.75.
For “AATAGTAATTTGAATACACACAATAATATATTTATA [CACACA_site7055]”, the “gcPBM binding intensity (ln)” value was 9.96 ± 0.042.
In the case of “TGTTATTATTTGTACACACACATATAGATCCTTGTT [CACACA_site7667]”, the “gcPBM binding intensity (ln)” value is reported as 11.3 ± 0.83.
With “CGTTATATATTTTATAGTACTTTTTGTAAATTTTTT [XGTACX_site7682]” the “gcPBM binding intensity (ln)” value was 11.1 ± 0.67.
For “CTTTTTTTTTAAAAATGTACACATTTTTGAAAATAC [XGTACX_site3127]”, the “gcPBM binding intensity (ln)” value was 11.4 ± 0.84.
In the case of “AATATATCTTTTTACGGCAACCATATTTTTCCCATT [CACACA_negctrl_site963]”, the “gcPBM binding intensity (ln)” value is reported as 10.21 ± 0.064.
“TATAATATAAAAATGAGTACATAGATAATAATATTT [XGTACX_site2376]” was tested, and the “gcPBM binding intensity (ln)” value was 11.3 ± 0.74.
With “AAATTTTAAATAGTATGTACGTATGAAATATATATG [XGTACX_site7511]” the “gcPBM binding intensity (ln)” value was 11.4 ± 0.79.
In the case of “TTATATATTTTTATGTGTACTTATATATATATATAT [XGTACX_site6211]”, the “gcPBM binding intensity (ln)” value is reported as 11.7 ± 1.1.
With “GCAGGCTAAAAAATTACACACGAAAAAAATGAATTT [CACACA_site3417]” the “gcPBM binding intensity (ln)” value was 9.86.
For “ACATATGACTATAATACACACTTGTATTATTAATAT [CACACA_site6951]”, the “gcPBM binding intensity (ln)” value was 9.98 ± 0.13.
In the case of “TATATTATATTTTTATGTACTTATTTATTTTGTTTC [XGTACX_site6145]”, the “gcPBM binding intensity (ln)” value is reported as 11.3 ± 0.67.
For “AAAGTATAAATAAATACACACATATTTATTTATATA [CACACA_site7375]”, the “gcPBM binding intensity (ln)” value was 9.96 ± 0.2.
For “ATAAAAAAAATAAAAAGTACAAAAAAAAAAAATGGA [XGTACX_site136]”, the “gcPBM binding intensity (ln)” value was 11.3 ± 0.71.
“TTAAGTAGTACATACACACACATATACAAAAAGAAA [CACACA_site3972]” was tested, and the “gcPBM binding intensity (ln)” value was 11.7 ± 1.2.
In the case of “GTGTAATATATTTTTCGTACATATTATATATATATA [XGTACX_site1675]”, the “gcPBM binding intensity (ln)” value is reported as 11 ± 0.69.
For “AAAAAAAAAAGAAAGAGTACTTTTTCAATACATATA [XGTACX_site2468]”, the “gcPBM binding intensity (ln)” value was 11.1 ± 0.7.
With “TTATATTTATATTTATGTACATATTTTGTGTGAAAA [XGTACX_site2367]” the “gcPBM binding intensity (ln)” value was 11.4 ± 0.97.
“AATAAATATTCATTTTGTACATATTTTTCGTATATG [XGTACX_site6104]” was tested, and the “gcPBM binding intensity (ln)” value was 10.9 ± 0.57.
“TGCCTATTTTGGATGTGTACACATATATATATTTAT [XGTACX_site6741]” was tested, and the “gcPBM binding intensity (ln)” value was 11.7 ± 0.88.
“GGAAAATGAAAACAAGGTACACATAAGAACAAACAA [XGTACX_site1221]” was tested, and the “gcPBM binding intensity (ln)” value was 11.4 ± 0.87.
In the case of “TTTTATTTACACAGTGGTACTATTAAAAATTAATGA [XGTACX_site6737]”, the “gcPBM binding intensity (ln)” value is reported as 11 ± 0.7.
With “ATACATACATATATATGTACTTATATTTTACACATT [XGTACX_site1688]” the “gcPBM binding intensity (ln)” value was 11.2 ± 0.75.
With “GTATAATTTAAAAAGTGTACATAAAGTTTTTATTAA [XGTACX_site1090]” the “gcPBM binding intensity (ln)” value was 11.6 ± 0.81.
“TGCTATAATTTATATACACACAAATATATACGCATA [CACACA_site4096]” was tested, and the “gcPBM binding intensity (ln)” value was 10 ± 0.14.
In the case of “TATATATATATTTATACACACATTAGTGTATACATG [CACACA_site2950]”, the “gcPBM binding intensity (ln)” value is reported as 10.3 ± 0.22.
With “TTAACTTATTTGTAAAGTACATTAATAAAAAGAAAA [XGTACX_site1588]” the “gcPBM binding intensity (ln)” value was 11.1 ± 0.42.
In the case of “CCATGTCAAACATTTGCACACAAAAAAATAAAAATT [CACACA_site4546]”, the “gcPBM binding intensity (ln)” value is reported as 10.2 ± 0.31.
In the case of “ATATATATATCTAATTGTACATATTTTATAAATAAG [XGTACX_site4840]”, the “gcPBM binding intensity (ln)” value is reported as 11 ± 0.52.
In the case of “AAACTAACTCTAACATGTACATATATATATATATAT [XGTACX_site6949]”, the “gcPBM binding intensity (ln)” value is reported as 11.1 ± 0.66.
In the case of “TTTTATGGAAAGTGTTGTACATATTTTTGTATATGT [XGTACX_site7356]”, the “gcPBM binding intensity (ln)” value is reported as 11.4 ± 0.76.
With TTTACATTTTAGGAAGTGCATATAATAAATACTATC the “gcPBM binding intensity (ln)” value was 10.1 ± 0.2.
In the case of “TGTAATATGAAATGTGTACACACGCACCCACAAAAA [CACACA_site8948]”, the “gcPBM binding intensity (ln)” value is reported as 11.6 ± 1.
For “TATCCTAACTTTAGATGTACACAAATAAAAAAAAAA [XGTACX_site4491]”, the “gcPBM binding intensity (ln)” value was 11.7 ± 0.91.
